About 5,300 (4.4%) of roughly 120,000 compounds were called active. Not shown: some 22% with an inconclusive outcome. Shown is part of a subset that was picked to be rich in actives. Unmarked numbers belong to inactive results. Calls follow the shape of the dose curve; as a rule, active = well fitted inhibition curve with a large enough effect; inconclusive = small, poorly fitted or top-dose-only effect; inactive = no such curve, though single readings can be large or run the other way.
assay: qHTS Primary assay for Inhibitors of Plasmodium falciparum Dd2 growth in vitro; also: nearly all actives have a fitted effect of over 65% in size;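 as to activity, negative = inhibition: plate controls were DMSO vehicle for no effect and reference drug for full effect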; conditions: P. falciparum Dd2 growth, SYBR Green, 72 h; series mostly up to 28.9 µM; activity, negative = inhibition: at the top concentration
In short: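 Readout: SYBR Green fluorescence, 485 nm excitation, 535 nm emission, after ~16 h lysis at 37C. Before that, Dd2-infected red cells (2.5% hematocrit) grew 72 h with compound, 29 uM top final concentration.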
Potency is read from the fitted curve at half-maximal effect.

SMILES	activity, negative = inhibition	Potency	outcome
CC1=C[C@@H](CC#N)[C@H](C(C)C)C[C@H]1CC(=O)N1CCN(C)CC1	-5.72% [at 44.1 µM]	–	–
CC1=C[C@@H](CN2CCC(O)CC2)[C@H](C(C)C)C[C@H]1Cc1nnc(-c2ccccc2F)o1	–	8.91 µM (active)	–
CC1=C[C@@H](CNC(=O)COc2ccccc2)[C@H](C(C)C)C[C@H]1CC(=O)NCc1ccccn1	–	–	inactive
CC1=C[C@@H](CNC(C)C)[C@H](C(C)C)C[C@H]1Cc1nnc(-c2ccncc2)o1	–	–	inactive [at 44.1 µM]
CN(C)C[C@@H]1CN(Cc2ccccn2)C[C@H]1NC(=O)c1cc(Cl)ccc1F	-5.45%	–	–
Cc1ccc(C(=O)N2C[C@@H](Oc3cccnc3)C[C@H]2C(=O)N2CCOCC2)s1	–	–	inactive
CCC(CC)NC(=O)C1Cn2cccc2C(=O)N1 (stereo not drawn)	28.6%	–	–
Cc1noc(-c2cn(C3CCN(C(=O)c4ccoc4)CC3)nn2)n1	–	–	inactive
NC(=O)c1cccc(-c2ccc3c(n2)CN(Cc2ccc(C(F)(F)F)cc2)C(=O)CO3)c1	-1.99%	–	–
COc1ccc(Nc2nc(-c3cccc(OC)c3OC)no2)cc1	-26.2%	–	–
COc1ccc(Cl)cc1NC(=O)Cn1c(=O)c2ccccc2n2nncc12	-12.2%	–	–
O=C(Cn1cccc1-c1nc(-c2ccccc2)no1)Nc1ccccc1F	–	3.98 µM (active)	–
CC(=O)c1ccc(NC(=O)COc2ccccc2-c2nc(-c3ccccc3)no2)cc1	31%	–	–
COc1ccc(-c2noc(-c3cccn3CC(=O)Nc3ccccc3)n2)cc1F	–	1.58 µM (active)	–
COc1ccc(-c2noc(-c3cccn3CC(=O)Nc3cc(Cl)ccc3OC)n2)cc1F	–	3.98 µM (active)	–
CCc1cc(=O)n(CC(=O)Nc2ccccc2F)c(-c2cccc(F)c2)n1	-32.6%	–	–
O=C(Cn1cccc1-c1nc(-c2ccc(F)cc2)no1)Nc1cc(F)cc(F)c1	–	–	inactive
COc1ccc(Cl)cc1NC(=O)CSc1nc(=O)[nH]c2c1CCCC2	–	–	inactive
COc1ccc(CNC(=O)Cn2cccc2-c2nc(-c3ccc(F)cc3)no2)cc1	47.4%	–	–
CCOC(=O)N1CCC(N2CCN(c3cc(C(C)C)nc(C)n3)CC2)CC1	-26.4%	–	–
Cc1ccccc1C(=O)N[C@@H]1CN(c2ncccn2)C[C@H]1CO	15.2%	–	–
Cc1cccc(-c2noc(CCC(=O)N[C@H]3CC[C@H]3NC3CCCC3)n2)c1	–	–	inactive
CO[C@H]1C(=O)N(C2CCN(C(=O)c3ccncc3)CC2)[C@H]1c1ccncc1	16.9%	–	–
Cc1nc(-c2c3n(c(=O)n(Cc4ccc(Br)cc4)c2=O)CCCCC3)no1	-2.97%	–	–

SMILES	activity, negative = inhibition	Potency	outcome
CNC(=O)[C@@H]1C[C@H](n2cc(CN(C)C(=O)c3cccc(F)c3F)nn2)CN1	18.4%	–	–
CCc1cccc(-n2nnnc2N2CCN(C(=O)Nc3ccc(C)c(OC)c3)CC2)c1	-18.1%	–	–
O=C(O)CN1CC2(CCC1=O)CCN(C(=O)C1CNC(=O)C1)CC2 (stereo not drawn)	-11.9%	–	–
CCC(C(=O)NCCn1ccn2nc(-c3ccc(F)cc3)cc2c1=O)c1ccccc1 (stereo not drawn)	-4.99%	–	–
COc1ccc(-c2nccc3c(=O)cc(N(C)c4ccccc4)oc23)cn1	–	–	inactive [at 44.1 µM]
COc1ccccc1-c1cc(-c2cn[nH]c2)c2cncn2c1	–	12.6 µM (active)	–
COc1ccccc1-c1cc(-c2cn[nH]c2)c2onc(C)c2n1	–	–	inactive [at 44.1 µM]
Cc1noc(C)c1-c1cc(-c2cncnc2)cn2cncc12	-3.21% [at 44.1 µM]	–	–
COc1ccc(-c2cc(-c3cnc4[nH]ccc4c3)cn3cncc23)cn1	–	4.47 µM (active)	–
OCc1ccc(-c2cc(-c3cccnc3)c3cncn3c2)cc1	-25% [at 44.1 µM]	–	–
COc1ccc(-c2cc(-c3cccc4[nH]ncc34)cn3cncc23)cn1	–	3.98 µM (active)	–
Cn1cc(-c2cc(-c3cccnc3)c3cncn3c2)cn1	-7.39% [at 44.1 µM]	–	–
Cc1noc(C)c1-c1cc(-c2ccccc2Oc2ccccc2)cn2cncc12	–	5.62 µM (active)	–
CCCN1CCN(C(=O)CC2CCCN(c3cnn(CCOC)c(=O)c3)C2)CC1 (stereo not drawn)	53.5%	–	–
O=C(c1cnccn1)N1CC2CC(C1)[C@H]1CCCC(=O)N1C2 (stereo partly drawn)	-6.56%	–	–
CCn1ncc(C(=O)N2CC[C@@H]3CN(S(C)(=O)=O)[C@@H]3C2)c1C	16.8%	–	–
NC(=O)CCNC(=O)C1=C[C@@H](NC(=O)CC2(CC(=O)O)CCCC2)[C@@H](O)[C@H](O)C1	1.07% [at 44.1 µM]	–	–
O=C(c1ccc(C(F)(F)F)cc1)N1CCC([C@@H]2CNC[C@H]2CO)CC1	–	–	inactive
Cc1nnc2n1CCC(NC(=O)c1cc(CN3CCOCC3)on1)CC2 (stereo not drawn)	60%	–	–
CN(C)C[C@H]1C[C@@H](CO)CN(C(=O)CCc2ccncc2)C1	7.96%	–	–
O=C1CCN(C(=O)C2CCN(C(=O)NC3CCCCC3)CC2)CCCCCCN1	-11.1%	–	–
Cc1cccc(C)c1-c1nc(C(=O)NCc2ccc(F)cc2)n2ccccc12	-2.3%	–	–
O=C(NCc1ccc(F)cc1)c1nc(-c2ccccc2)c2ccccn12	–	11.2 µM (active)	–
COCCNC(=O)c1nc(-c2cc(Cl)cc(Cl)c2)c2ccccn12	–	inactive	–

From PubChem BioAssay AID1347417 (National Center for Advancing Translational Sciences (NCATS), 2020)
